About 83,000 compounds went through this panel and 20% of them were active in at least one assay; those are over-represented in the sample as a whole.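 The endpoint reported here, percent growth, reads 100 for growth as untreated, 0 for no net growth and -100 for all cells dead.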 A number with no mark means an inactive call. The source made the active and inactive calls. How the source made its calls: active means growth percent below 10; inactive means the rest.
Key:
Assay in all cases: NCI-60 one-dose screen, 48 h (100 = growth as untreated, 0 = no growth, -100 = all killed)
Details in all cases: 10 µM
NCI-H23 lung = system: NCI-H23 lung
NCI-H226 lung = system: NCI-H226 lung
NCI-H322M lung = system: NCI-H322M lung
HOP-62 NSCLC = system: HOP-62 NSCLC
HOP-92 NSCLC = system: HOP-92 NSCLC
NCI-H522 lung = system: NCI-H522 lung
A549/ATCC NSCLC = system: A549/ATCC NSCLC
786-0 renal = system: 786-0 renal
COLO 205 colon = system: COLO 205 colon
DU-145 prostate = system: DU-145 prostate
K-562 leukemia = system: K-562 leukemia
MALME-3M melanoma = system: MALME-3M melanoma
MDA-MB-231 breast = system: MDA-MB-231 breast
RXF 393 renal = system: RXF 393 renal
SF-268 CNS = system: SF-268 CNS
SF-295 CNS = system: SF-295 CNS
SF-539 CNS = system: SF-539 CNS
UACC-257 melanoma = system: UACC-257 melanoma
M14 melanoma = system: M14 melanoma
NCI-H460 lung = system: NCI-H460 lung

SMILES | growth (NCI-H23 lung) | growth (NCI-H226 lung) | growth (NCI-H322M lung) | growth (HOP-62 NSCLC) | growth (HOP-92 NSCLC) | growth (NCI-H522 lung) | growth (A549/ATCC NSCLC) | growth (786-0 renal) | growth (COLO 205 colon) | growth (DU-145 prostate) | growth (K-562 leukemia) | growth (MALME-3M melanoma) | growth (MDA-MB-231 breast) | growth (RXF 393 renal) | growth (SF-268 CNS) | growth (SF-295 CNS) | growth (SF-539 CNS) | growth (UACC-257 melanoma) | growth (M14 melanoma) | growth (NCI-H460 lung)
Brc1ccc(/C=C/c2n(Cc3ccc4ccccc4c3)c3ccccc3[n+]2Cc2ccc3ccccc3c2)cc1 | -81.9% (active) | -85% (active) | 7.28% (active) | -74.3% (active) | -89.5% (active) | -84.2% (active) | 10.4% | -95.5% (active) | -69.3% (active) | 3.53% (active) | -19.3% (active) | -87.8% (active) | -95.9% (active) | -83.1% (active) | -38.3% (active) | -65.4% (active) | -98.4% (active) | -40.3% (active) | -31.7% (active) | –
COc1ccc(C(=O)CSc2nnc(-c3c[nH]c4ccccc34)n2-c2ccccc2)cc1 | 56.5% | 0.0587% (active) | 58.3% | 8.82% (active) | 7.9% (active) | 45.7% | 74% | 45.2% | 84.8% | 68.9% | 58.2% | -16.2% (active) | 32.5% | – | 41% | 36.2% | 28.5% | 59.5% | 75.7% | –
O=c1oc2ccc(-c3ccc(F)cc3F)cc2c(=O)n1-c1ccc(F)cc1 | -27.8% (active) | -6.57% (active) | 1.43% (active) | -20.9% (active) | -23.8% (active) | -7.06% (active) | 17.8% | 8.17% (active) | 83.2% | 14.5% | 5.98% (active) | -21.2% (active) | -5.38% (active) | -10.4% (active) | 2.76% (active) | -19.3% (active) | -3.51% (active) | 15.5% | 18.3% | –
O=C1Nc2ccc(Cl)cc2/C1=C/c1ccc(OCc2ccc(Br)cc2F)cc1 | 7.12% (active) | 6.85% (active) | 48.2% | 5.12% (active) | 10.9% | 23.3% | 34.1% | 2.33% (active) | 51.6% | 41.1% | 40.7% | 19.2% | – | 1.46% (active) | 20.3% | 22% | 33.3% | 65.2% | 46.8% | –
N#Cc1c(NC(=O)c2ccc(C(F)(F)F)cc2C(F)(F)F)sc2c1CCC(=O)C2 | -50% (active) | -7.56% (active) | 12.4% | 7.49% (active) | -61.5% (active) | -72.5% (active) | 9.8% (active) | 4.38% (active) | -73.3% (active) | 23.9% | 2.16% (active) | -86.8% (active) | -74.4% (active) | -59% (active) | 27.1% | -21.7% (active) | -80.2% (active) | -64.8% (active) | -50.3% (active) | –
COc1ccc2[nH]c(=O)c(CSc3ccc(Nc4nccc(-c5ccc(Cl)cc5)n4)cc3)cc2c1 | 83.9% | 38.8% | 95.7% | 104% | 93.2% | 86.7% | 98.1% | 109% | 108% | 111% | 81.9% | 113% | 90.1% | – | 99.9% | 102% | -41% (active) | 120% | 109% | –
CC1(C)CC[C@]2(C(=O)NCCCNCCCCNCCCN)CC[C@]3(C)C(=CC[C@@H]4[C@@]5(C)Cc6c([nH]c7ccccc67)C(C)(C)[C@@H]5CC[C@]43C)[C@H]2C1 | 83.7% | 71.8% | 101% | 85% | 60.5% | 79.6% | 86.5% | 89.1% | 115% | 96.3% | – | 85.3% | -7.91% (active) | 78.1% | 113% | 98.5% | 90.7% | 95.9% | 59.7% | –
Cc1cc(C)cc(Oc2cccc(-c3c(C)nnn3C3CCN(CCN(C)C)CC3)n2)c1 | 34.5% | 5.11% (active) | 40% | – | -9.61% (active) | -15.7% (active) | 30.3% | 22.3% | -74% (active) | 55.8% | 13.6% | -40.5% (active) | 36.9% | -6.82% (active) | 52.2% | 32.9% | 34.2% | -31.7% (active) | 7.14% (active) | 51.1%
O=C1Nc2cc(Cl)ccc2/C1=C/c1ccc(OCc2ccc(Br)cc2F)cc1 | -68.8% (active) | -70.6% (active) | 5.43% (active) | -79.7% (active) | -43.4% (active) | -52.5% (active) | -75.2% (active) | -88.7% (active) | -43% (active) | -17.5% (active) | 9.64% (active) | -69.5% (active) | – | -77.4% (active) | -25.9% (active) | -94.9% (active) | -92% (active) | -22.6% (active) | -45.1% (active) | –
Nc1nc2c(F)c(F)c(F)c(F)c2s1 | 102% | 98.6% | 103% | 92.6% | 90.5% | 89.5% | 99.4% | 85.1% | 114% | 114% | 93.1% | 103% | 116% | 109% | 97.8% | 96% | 99% | 104% | 113% | –
Nc1nc(-c2ccccc2)cs1 | 42% | 63.4% | 99.4% | 52% | 60.9% | -4.11% (active) | 55.7% | 93.7% | 108% | 66.7% | 28.2% | 74.4% | 61.8% | – | 48.3% | 37.7% | 53.4% | 81.9% | 72.2% | –
O=S(=O)(c1ccc(Cl)cc1)c1nc(-c2ccccc2)oc1S(=O)(=O)c1ccc(Cl)cc1 | 78.9% | 87.5% | 101% | 91.3% | 85.7% | – | 94.2% | 94.9% | 102% | 97.2% | – | 91.8% | 76.9% | 7.97% (active) | 97.7% | 92.9% | 84.8% | 85.5% | 90.8% | 98%
COc1ccc2[nH]c(O)c(N=NC(=O)COc3ccc(NC(=O)Nc4ccc(Cl)cc4)cc3)c2c1 | -40.4% (active) | -38.5% (active) | 67.8% | -41.1% (active) | -32.5% (active) | 26.7% | 29.4% | 21.4% | -1.56% (active) | 18.5% | – | -14.4% (active) | -69.9% (active) | 44.1% | -10.3% (active) | 14% | -39% (active) | 51.8% | -27.2% (active) | –
N#Cc1c(Cl)nc(SCc2ccc(F)cc2)nc1-c1ccc(F)cc1 | 95.7% | 71.3% | 92.2% | 101% | 74.8% | 74.6% | 91.6% | 95.4% | 120% | 92.5% | 69.8% | 112% | 94.6% | 89.7% | 96.2% | 90% | 91.9% | 100% | 103% | –
COc1cccc(COc2ccc(/C=C3\Oc4cc(O)ccc4C3=O)cc2)c1 | 46.7% | 51.3% | 89.4% | 17.6% | 16.3% | 35.9% | 71.4% | -58% (active) | 113% | 31.8% | 49.4% | 14.3% | 28.6% | -19.3% (active) | 17.2% | 9.41% (active) | 30% | 70.6% | 35.9% | –
CCCCOc1ccc(Nc2nc3ccccc3nc2Nc2ccc(OCCCC)cc2)cc1 | 82.6% | 96.6% | 106% | 98.9% | 97.4% | 88.5% | 89.4% | 72.1% | 116% | 87.9% | 77.3% | 106% | 109% | – | 82% | 87.5% | 106% | 97.3% | 88.5% | –

Source: PubChem BioAssay (NCI)
